The values that follow come from PubChem BioAssay.

A number with no mark means an inactive call. The rule behind the calls is not given here.

The target in the assay is Pantothenate synthetase (Mycobacterium tuberculosis (strain ATCC 25618 / H37Rv)) (UniProt P9WIL5). Nature of the assay: Coupled enzyme confirmation of inhibitors against recombinant Mtb PanC (AID 375).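 Note: 0% = full reaction with vehicle and 100% = no enzyme background.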 As to conditions: coupled enzyme assay; at 10 µM, hits give high values.
Chain of Pantothenate synthetase (Mycobacterium tuberculosis (strain ATCC 25618 / H37Rv)) (P9WIL5 whole entry, looked up): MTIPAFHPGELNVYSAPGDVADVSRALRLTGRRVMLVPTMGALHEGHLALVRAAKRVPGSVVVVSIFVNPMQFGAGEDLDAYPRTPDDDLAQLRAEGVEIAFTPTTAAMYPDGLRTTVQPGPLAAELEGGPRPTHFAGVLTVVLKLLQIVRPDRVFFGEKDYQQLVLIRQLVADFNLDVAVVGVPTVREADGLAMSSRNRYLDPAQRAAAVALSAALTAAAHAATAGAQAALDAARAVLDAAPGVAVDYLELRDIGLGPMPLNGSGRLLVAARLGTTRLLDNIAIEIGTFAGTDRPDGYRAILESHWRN
Turning to `Brc1ccc(-c2nnc3sc(CN4CCC5(CC4)OCCO5)cn23)cc1`, the inhibition was 0%. The figure for `COc1ccccc1N1CCN(C/C(O)=C(\C#N)c2nc(-c3ccccc3)cs2)CC1` is 2%.

As for `CCOC(=O)C(C#N)C(c1cccnc1)c1c(C)[nH][nH]c1=O` (configuration not stated), the inhibition was 3%. The figure for `O=C(NCc1ccco1)c1ccccc1Nc1ccc(F)cc1` is 0%. To `COc1cccc(CNc2nc3nc(C)c(Cl)c(C)n3n2)c1` belongs 12%; to `O=C(NC1CCCCC1)C1CCCN1C(=O)NCc1ccccc1` (configuration not stated), 4%; to `CCCCCc1nnc(NC(=O)Cc2cccs2)s1`, 0%.

Consider `Cn1cc(NC(=O)c2cc(NC(=O)c3cc(NC=O)cn3C)cn2C)cc1C(=O)NCCC(=N)N`, for which the inhibition was 10%. To `CCOC(=O)c1ccc(S(=O)(=O)Nc2cc(C(C)(C)C)no2)cc1` belongs 2%; to `CS(=O)(=O)N(CC(=O)Nc1ccc2c(c1)OCO2)Cc1ccc(Cl)cc1`, 0%. To `c1ccc(-n2cnc3cc(NCc4ccccn4)ccc32)cc1` belongs 0%. With `CN(CCc1ccccn1)C(=O)CCNC(=O)Cn1cnc2ccccc2c1=O`, the inhibition is 1%. With `CCOc1ccccc1C(=O)NCCC(=O)O`, the inhibition was 2%. To `CC1CCN(Cc2ccc(-c3nn[nH]n3)cc2)CC1` belongs 0%; to `CCn1c(C(=O)N2CCC(C(=O)NCc3ccc4c(c3)OCO4)CC2)cc2sccc21`, 0%; to `Cc1ccc(-c2nc3cc(NC(=O)C(C)C)ccc3o2)cc1`, 0%. As for `CSCCC(NC(=O)CCN1C(=O)c2ccccc2C1=O)C(=O)O` (configuration not stated), the inhibition is 0%.
